Among the data in PubChem BioAssay (NCI) are growth values, retold here.

The structures appear in SMILES notation. Compounds without any hit were thinned out: in the full panel of roughly 83,000, 20% have a hit.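 Growth was measured after 48 h exposure to one concentration of compound in 96-well plates. Values under 10 count as active.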 A number with no mark means an inactive call. Active and inactive are the calls of the source.

Among the test systems are SR leukemia; RPMI-8226 leukemia; OVCAR-8 ovarian; OVCAR-5 ovarian; SK-OV-3 ovarian; IGROV1 ovarian; OVCAR-3 ovarian; HS 578T breast; NCI/ADR-RES ovarian; OVCAR-4 ovarian.
Common to all, as to assay: NCI-60 one-dose screen, 48 h (100 = growth as untreated, 0 = no growth, -100 = all killed)
Conditions in all cases: 10 µM

As for `CCCCC(=O)N(c1ccc(Nc2c3ccccc3nc3cc([N+](=O)[O-])ccc23)cc1)S(C)(=O)=O`, the growth in the assay with SR leukemia is 5.36% (active); in the assay with RPMI-8226 leukemia, 35%; in the assay on OVCAR-8 ovarian, 71.7%; with OVCAR-5 ovarian, 96.9%; with SK-OV-3 ovarian, 80%; with IGROV1 ovarian, 48.7%. Also, the growth in the assay on OVCAR-3 ovarian is 88.3%; in the assay on HS 578T breast, 88.3%; in the assay with NCI/ADR-RES ovarian, 101%.

On to `Nc1nc2c(ncn2C2OC3COP(=O)(O)OC4C(COP(=O)(O)OC2C3O)OC(n2cnc3c(N)ncnc32)C4O)c(=O)[nH]1` (stereo unspecified), for which the growth was 57.8% in the assay with SR leukemia; 99.4% with RPMI-8226 leukemia; 102% in the assay with OVCAR-8 ovarian; 103% in the assay on OVCAR-5 ovarian; 87.3% in the assay on SK-OV-3 ovarian; 109% in the assay on IGROV1 ovarian. In addition, the results for the growth in the assay with OVCAR-3 ovarian, in the assay with HS 578T breast and in the assay on NCI/ADR-RES ovarian were 107%, 105% and 102%, respectively.

`COc1cc(-c2nc3ccccc3[nH]2)ccc1OCC(=O)N=Nc1c(O)[nH]c2ccccc12`: the growth in the assay on SR leukemia was -5.28% (active); with RPMI-8226 leukemia, 25.8%; in the assay on OVCAR-8 ovarian it was 49.1%; in the assay with OVCAR-5 ovarian, 109%; with IGROV1 ovarian, 93.2%; in the assay with OVCAR-3 ovarian, 79.6%. In addition, the growth in the assay on HS 578T breast was 83.7%; in the assay with NCI/ADR-RES ovarian, 109%.

As to `COc1cc(C2C(C#N)=C(c3c[nH]c4ccccc34)Nc3nc(N)[nH]c(=O)c32)cc(OC)c1OC` (stereo unspecified), the growth is 78.7% with SR leukemia; 98.2% in the assay with RPMI-8226 leukemia; 99.1% with OVCAR-8 ovarian; 96.8% in the assay with OVCAR-5 ovarian; 80.6% in the assay on SK-OV-3 ovarian; 80.3% with IGROV1 ovarian. The growth in the assay with OVCAR-3 ovarian was 21%; in the assay with HS 578T breast, 96%; with NCI/ADR-RES ovarian it was 100%.

For the molecule `Nc1ncncc1-c1ccc(F)cc1`, the growth in the assay on SR leukemia is 127%; with OVCAR-8 ovarian, 107%; in the assay on OVCAR-5 ovarian, 115%; in the assay on OVCAR-4 ovarian, 107%; in the assay on SK-OV-3 ovarian it was 108%; in the assay on IGROV1 ovarian, 110%. In addition, the growth in the assay with OVCAR-3 ovarian was 111%; with HS 578T breast it was 113%; in the assay on NCI/ADR-RES ovarian it was 107%.

Turning to `CC(C)C[C@H](NC(=O)Cn1ccc(Nc2ccccc2)cc1=O)B(O)O`, the growth in the assay on SR leukemia is 4.14% (active); in the assay with OVCAR-8 ovarian, 54.4%; in the assay on OVCAR-5 ovarian, 33.9%; with OVCAR-4 ovarian, 47.5%; with SK-OV-3 ovarian, 51.7%; in the assay with IGROV1 ovarian it was 53.4%. For the same molecule, the growth is -45.4% (active) with OVCAR-3 ovarian, 28.9% in the assay on HS 578T breast and 111% in the assay on NCI/ADR-RES ovarian.

Consider `O=C(O)CNS(=O)(=O)c1ccc(OCCOc2ccc(S(=O)(=O)NCC(=O)O)cc2)cc1`, for which the growth with SR leukemia was 103%; in the assay with OVCAR-8 ovarian it was 102%; in the assay on OVCAR-5 ovarian, 104%; in the assay with OVCAR-4 ovarian it was 115%; with SK-OV-3 ovarian it was 103%; with IGROV1 ovarian, 106%. Moreover, the growth was 103% with OVCAR-3 ovarian, 99.4% in the assay with HS 578T breast and 103% in the assay with NCI/ADR-RES ovarian.

`N#Cc1ncc(-c2cc(F)ccc2F)c(NC2CCCCCC2)n1`: the growth in the assay on SR leukemia is 81.6%; with OVCAR-8 ovarian, 88.4%; with OVCAR-5 ovarian, 98.9%; in the assay with OVCAR-4 ovarian, 80.3%; with SK-OV-3 ovarian, 91.6%; with IGROV1 ovarian, 86%. Besides, the growth is 103% with OVCAR-3 ovarian, 58.2% in the assay on HS 578T breast and 91.2% with NCI/ADR-RES ovarian.

With `CNC(=O)c1cc(Oc2ccc(NC(=O)Nc3ccc(Cl)c(C(C)(C)C)c3)c(F)c2)ccn1`, the growth in the assay on SR leukemia is 43.4%; in the assay on OVCAR-8 ovarian it was 44.9%; in the assay with OVCAR-5 ovarian, 82.6%; with OVCAR-4 ovarian it was 33.1%; in the assay on SK-OV-3 ovarian, 66.6%; with OVCAR-3 ovarian, 40.5%. For the same molecule, the growth in the assay with HS 578T breast is 64%; in the assay on NCI/ADR-RES ovarian it was 40.2%.

Consider `Nc1ccc2c(c1)Cc1cc(N)c(Cl)cc1-2`, for which the growth in the assay with SR leukemia is 88.8%; in the assay on OVCAR-8 ovarian, 97.9%; with OVCAR-5 ovarian, 112%; with OVCAR-4 ovarian, 84%; in the assay with SK-OV-3 ovarian it was 113%; with IGROV1 ovarian it was 98.2%. Further, the growth is 124% in the assay with OVCAR-3 ovarian, 89.8% with HS 578T breast and 107% in the assay with NCI/ADR-RES ovarian.

Regarding `CCCOCC(O)CNCCN` (stereo unspecified), the growth was 99.2% with SR leukemia; 102% in the assay on OVCAR-8 ovarian; 100% in the assay on OVCAR-5 ovarian; 102% in the assay on OVCAR-4 ovarian; 97.4% in the assay with SK-OV-3 ovarian; 116% in the assay with IGROV1 ovarian. The growth in the assay on OVCAR-3 ovarian is 121%; in the assay with HS 578T breast, 112%; with NCI/ADR-RES ovarian, 123%.

With `CCOC(=O)Nc1ccc2c(c1)C(=O)N(CC)c1ccccc1O2`, the growth in the assay on SR leukemia is 8.37% (active); with OVCAR-8 ovarian, 7.22% (active); with OVCAR-5 ovarian, 74%; with SK-OV-3 ovarian, 23.2%; with IGROV1 ovarian it was 32.1%; in the assay on OVCAR-3 ovarian, -7.48% (active). Also, the growth with HS 578T breast was 46%; with NCI/ADR-RES ovarian, 8.14% (active).

Regarding `O=[N+]([O-])c1ccc(-c2nc(Cl)c3c(n2)CCCC3)o1`, the growth in the assay on RPMI-8226 leukemia is 85.3%; in the assay on OVCAR-8 ovarian, 85%; in the assay on OVCAR-5 ovarian, 103%; with OVCAR-4 ovarian it was 89.6%; with SK-OV-3 ovarian, 108%; in the assay with IGROV1 ovarian, 89.3%. Moreover, the values for the growth with OVCAR-3 ovarian and with HS 578T breast were 108% and 86.8%, respectively.

Turning to `CCCCCCCCCCCCCCCCCBr`, the growth with SR leukemia was 92.7%; in the assay with OVCAR-8 ovarian, 106%; in the assay on OVCAR-5 ovarian, 100%; in the assay on OVCAR-4 ovarian, 111%; with SK-OV-3 ovarian, 100%; in the assay on IGROV1 ovarian, 103%. Moreover, the growth in the assay with OVCAR-3 ovarian is 114%; in the assay on HS 578T breast, 91.9%; in the assay with NCI/ADR-RES ovarian, 104%.

`CCc1cc2n(n1)-c1ncc(C(=O)OC)cc1Oc1ccccc1-2`: the growth in the assay with SR leukemia was 93.9%; in the assay on OVCAR-8 ovarian, 97.8%; with OVCAR-5 ovarian, 105%; in the assay on OVCAR-4 ovarian it was 100%; in the assay on SK-OV-3 ovarian, 102%; in the assay with IGROV1 ovarian it was 97%. Moreover, the growth with OVCAR-3 ovarian is 106%; in the assay with HS 578T breast, 97%; in the assay with NCI/ADR-RES ovarian, 103%.
